Experimental data from ChEMBL document CHEMBL3988442, “University of Dundee, Small-Polar-MMV Screening Library” (2021).
The campaign covered roughly 53,000 compounds. About 900 (1.7%) showed an effect of 50% or more. This is one part of a sample in which strong results are shown more often than they occur.

system: Mycobacterium tuberculosis; test: Cornell - Phenotypic assay to identify agents that inhibit growth of Mycobacterium tuberculosis; type: functional; set-up: scale not given: direction of the effect not stated beside the values; conditions: 10 mM as filed; unlikely as a test dose

Row | Structure (SMILES) | Percent Effect [%]
1 | COC(=O)COc1c(F)cc(Br)cc1C(C)=O | -28.15
2 | CC(C)COC(=O)N1CC(=O)N(Cc2ccc(Cl)cc2)CC(O)C1 (stereo unspecified) | -5.11
3 | COc1ccccc1C1Cn2c(C)cnc2CN1Cc1ccc(C)nc1 (stereo unspecified) | -10.88
4 | Cc1[nH]ccc1C(=O)N(Cc1ccc(O)cc1)CC1CC1 | 103.8
5 | CCN(CC)c1nc(Nc2cccc(C(C)O)c2)nc2ccccc12 (stereo unspecified) | 104.6
6 | O=C(Nc1cnn(Cc2ccc(Cl)cc2)c1)N[C@@H]1C=C[C@H](CO)C1 | 24.39
7 | Cn1nccc1NCc1cc2cc(F)ccc2o1 | -27.44
8 | c1ccc(COc2ccccc2NC2CCOCC2)nc1 | 50.88
9 | CN1CCN(CC(CC(=O)Nc2ccc(Cl)cc2)C(=O)O)CC1 (stereo unspecified) | 46.61
10 | CCCN(CC1CC1)C(=O)Cn1ccccc1=O | 23.77
11 | O=C(O)C(F)(F)F.O=C(O)C(F)(F)F.c1cnn(CCCO[C@@H]2CC[C@H]3[C@H]2OCCN3CC2CCOCC2)c1 | -30.39
12 | CCc1ncc(CN2C[C@@H]3C[C@@H](O)CN3C[C@@H]2Cc2ccccc2)cn1 | 42.85
13 | COc1cccc(CC(=O)N2CCCC2c2nc(C)c(F)c(O)n2)c1 (stereo unspecified) | -107.1
14 | CNC(=O)CNC(=O)c1ccc(-c2scnc2C)nc1 | 51.37
15 | CCC(CO)NCc1ccc(-c2ccc(F)cc2)o1.Cl (stereo unspecified) | 35.55
16 | COc1c(C2CCCN2Cc2nc(C3CC3)no2)c(C)nn1C (stereo unspecified) | -19.26
17 | CN1C(=O)C2(CCN(CC3CC3)CC2)c2ccccc21.O=C(O)C(F)(F)F | -19.06
18 | CCN(CC)CCCNCc1cc2cc(C)ccc2[nH]c1=O | 4.422
19 | COc1ccc(N2CCC(NC(=O)c3sccc3C)CC2)cc1 | -7.923
20 | Cc1cccc(CN2C[C@@H]3CN(C(=O)C4CCOC4)C[C@@H]3C2=O)c1 (stereo partly specified) | 4.733
21 | CC(C)OCCCNC(=O)CN1CCN(c2nccs2)CC1 | 4.56
22 | CCS(=O)(=O)Nc1cnn(Cc2cccc(F)c2)c1 | 14.06

Row | Structure (SMILES) | Percent Effect [%]
23 | CC(Cn1cncc1-c1cnn(C2CCCCC2)c1)N1CCCCC1.Cl (stereo unspecified) | -3.197
24 | CN(C)C(=O)C1CN(Cc2ccc(C#N)cc2F)c2ccccc2O1 (stereo unspecified) | 104.6
25 | CCCC(=O)N(CCCN1CCOCC1)c1nc2c(F)cccc2s1.Cl | 7.328
26 | COC(=O)C(c1cc(F)ccc1F)N(C)C(=O)c1ccccn1 (stereo unspecified) | 0.1474
27 | O=C(c1cnc(-c2cccnc2)nc1)N1CCSCC1 | -5.308
28 | Cn1cc(CN2CCCCC2c2ccc(-c3cnn(C)c3)nc2)cn1 (stereo unspecified) | 0.8308
29 | CNc1cccc(C2CN(C(=O)CNS(C)(=O)=O)CCO2)n1 (stereo unspecified) | -23.18
30 | CCc1cccc2c(CC(=O)N(C)CCN(C)C)c(C)[nH]c12.O=C(O)CC(O)(CC(=O)O)C(=O)O | 51.84
31 | CC1CCC(NS(=O)(=O)CC(=O)NC2(C(N)=O)CCCC2)CC1 (stereo unspecified) | -11.11
32 | Cc1cc(C)n(CC2CN(CC(=O)NC3CCCCC3)CCO2)n1 (stereo unspecified) | -10.09
33 | Cc1cc2ccccc2n1CCC(=O)N1CCC[C@H]1C(N)=O | 9.96
34 | CN(Cc1ccc(F)cc1)CC1(O)CCN(C(=O)c2cccs2)C1 (stereo unspecified) | -44.56
35 | Cc1cnc(C(=O)N2CCN3C[C@H](OCc4cccnc4)C[C@H]3C2)cn1 | -31.84
36 | COc1cccc(CN2CCCC(Cn3nc(C)nc3C)C2)c1 (stereo unspecified) | 16.57
37 | COCc1nc(C(=O)N2CCCC(n3nc(C)cc3C)C2)cs1 (stereo unspecified) | -24.43
38 | O=C(O)C(F)(F)F.c1cc(-c2ccc3c(c2)CCC32CCN(c3nncs3)CC2)ccn1 | 20.52
39 | O=S(=O)(c1ccccc1Br)N1CCC2(CC1)OCCS2 | 54.27
40 | CCSCCNc1cc(C)nc2c(C)c(C)nn12 | 75.01
41 | Cc1cc(-c2cnc(N3CCC(O)CC3)nc2-c2cccnc2C)on1 | -33.62
42 | O=C1CC(c2ccsc2)c2sc(C(=O)O)c(-c3ccc(F)cc3)c2N1 (stereo unspecified) | 105.2
43 | COCc1nc(C(=O)N2CCCC(n3cccn3)C2)cs1 (stereo unspecified) | 67.19
44 | Cc1cc(-c2ccnn2C)nc(C2CCN(S(C)(=O)=O)CC2)n1 | 31.8

Row | Structure (SMILES) | Percent Effect [%]
45 | CCN1CC(COC(=O)c2ccccc2Cl)CC1=O (stereo unspecified) | 9.93
46 | C=C(C)CNc1nc(CS(=O)(=O)c2ccccc2)cs1 | 8.279
47 | CC(C)CCc1noc(C[S+]([O-])CC(=O)NCc2ccccc2)n1 (stereo unspecified) | -9.037
48 | COc1cccc(CC(C)NC(=O)NCc2ccn(C)c2)c1 (stereo unspecified) | 85.29
49 | CS(=O)(=O)c1cccc(OCC(=O)N2CCCC2c2ccccc2Cl)c1 (stereo unspecified) | -2.872
50 | COc1cccc(NC(=O)NCc2cnn(C)c2)c1 | 2.363
51 | CCOc1cccc2c1OCC(C(=O)NS(=O)(=O)Cc1ccccc1)=C2 | 106.8
52 | Cc1ccc(S(=O)(=O)Nc2cccnc2O)cc1C | -38.51
53 | O=C(COc1ccccc1)N1CCCC1c1ccc[nH]1 (stereo unspecified) | 85.82
54 | COCc1nc(CNc2cccc(-c3csc(C)n3)c2)cs1 | 38.18
55 | Cc1ccc(-c2cc(N)c(=O)n(CC(=O)NC3CCCC3)n2)s1 | -35.82
56 | CNc1ncc(CN(C)C(=O)c2c[nH]nc2-c2cccc(F)c2)cn1 | 11.75
57 | Cc1nc(CCN2CCC(Oc3ccccc3F)CC2)cs1 | 0.3496
58 | COc1cc2ncn(Cc3ncc[nH]3)c(=O)c2cc1OC | 6.69
59 | CCCNC(=O)c1cc(-c2ccn(C(C)C)n2)n2ccccc12 | 54.8
60 | O=C(CCSc1ccc2c(c1)OCCO2)NCC1CCS(=O)(=O)C1 (stereo unspecified) | -7.695
61 | Cc1ccc(CSc2nc(N)cc(NCCC(=O)N3CCCC3)n2)cc1 | 88.28
62 | Nc1nc2nc(C3CCN(C(=O)c4cscn4)C3)ccc2s1 (stereo unspecified) | -97.96
63 | Cc1cc(C)nc(Nc2nccnc2C2CCCN(C(C)C)C2)n1 (stereo unspecified) | 29.5
64 | N#Cc1ccc(C(=O)O)nc1/C=C/c1cccc(F)c1 | 2.587
65 | c1cncc(Cc2nnc3n2CCN(CC2CCOC2)CC3)c1 (stereo unspecified) | 8.69
66 | NC(=O)C1CCN(C(=O)NCc2ccc(-c3ccn[nH]3)cc2)CC1 | -27.61

Row | Structure (SMILES) | Percent Effect [%]
67 | CCn1nccc1CN(C)c1nc(N)nc2c1nc(C)n2C | -2.939
68 | COCCC1(CNC(=O)Nc2ccc(-n3ccnn3)cc2)CCC1 | 75.09
69 | C[C@@H]1CN(C(=O)c2cc(COc3ccc4c(c3)OCO4)[nH]n2)C[C@H](C)O1 | 3.14
70 | CC(C)(C)c1ncc(C(=O)NCCNC(=O)c2cccs2)s1 | -14.14
71 | CCC1c2cccn2CCN1C(=O)c1ccc2nonc2c1 (stereo unspecified) | 10.7
72 | Cn1cc(CNC(=O)Nc2ccc(S(=O)(=O)C(F)F)cc2)cn1 | 33.37
73 | O=C(O)c1cc(-c2ccn(CC3CC3)n2)n2ccccc12 | 99.83
74 | O=C(NC(Cc1ccsc1)c1nccs1)C1CC1 (stereo unspecified) | 1.52
75 | COc1ccc(C(=O)N2CCOc3ccncc32)cc1 | 9.514
76 | Cc1onc(-c2ccncc2)c1C(=O)NC1CCCOC1 (stereo unspecified) | 52.15
77 | CCCNC(=O)NC(=O)CNC(C)(C)c1ccc2c(c1)OCCO2 | 101.9
78 | CCC1C(=O)NCCN1c1nccc(C)n1 (stereo unspecified) | -0.2663
79 | CCOC(=O)[C@@H]1[C@@H](O)C(=O)N(C)C12CCN(C(=O)OC)CC2 | -16.14
80 | CCOc1ccc(NC(=O)N2CCOC(C(N)=O)C2)cc1C (stereo unspecified) | -10.8
81 | Cc1csc2nc3n(c(=O)c12)CCN(Cc1c[nH]cn1)CC3.Cl | -9.915
82 | Cc1c(Cl)cccc1S(=O)(=O)N1CCC2(CC1)OCCS2 | 53.55
83 | CN(CCOc1cccc(F)c1)CC(=O)Nc1ccncc1 | 22.43
84 | CC1Cn2c(nc3c2c(=O)[nH]c(=O)n3C)O1 (stereo unspecified) | -12.37
85 | O=C1NCCN1C(CNS(=O)(=O)C1CC1)Cc1cccc(F)c1 (stereo unspecified) | 21.82
86 | Cc1cnc(CN(Cc2ccccc2)CC(O)c2cccs2)cn1 (stereo unspecified) | -16.83
87 | Cc1cccc(-c2noc(C)c2C(=O)NC2CCCOC2)c1.O=C(O)CC(O)(CC(=O)O)C(=O)O (stereo unspecified) | 20.12
88 | CC(c1nc(C(C)(C)C)no1)N1CCN(Cc2ccco2)CC1 (stereo unspecified) | 11.7

Row | Structure (SMILES) | Percent Effect [%]
89 | Cn1ccc(C(=O)N2CCCC(c3cc4cccnc4c(O)n3)C2)n1 (stereo unspecified) | -16.1
90 | CN(CCc1ccncc1)c1cnn(C)c(=O)c1Br | -2.68
91 | CC(Cn1cccn1)NCc1nc(-c2cccs2)no1 (stereo unspecified) | 28.55
92 | COc1ccc(C(=O)NCCNC(=O)c2scnc2Cl)cc1 | -54.01
93 | CCn1ncc2c1CCCC2NCc1cccc2c1OCO2 (stereo unspecified) | -8.826
94 | CCn1nc(C)c2nc(C)nc(NC3CCCC3)c21 | 42.26
95 | Cc1cccc2c1C(=O)NC1(CCOCC1)N2 | 17.55
96 | O=C(NCc1cccs1)NCC(O)c1ccoc1 (stereo unspecified) | 18.49
97 | CC(C)c1nc(-c2cc(C(=O)N3CCN(C)CC3)c3ccccn23)cs1.O=C(O)C(F)(F)F | -33.65
98 | Cc1nc2c(c(C)c1CC(=O)Nc1ccnn1C(C)C)c(=O)[nH]n2C | -6.05
99 | Cc1nc(C)n(CC2CCCN(Cc3ccc4c(c3)OCCO4)C2)n1 (stereo unspecified) | 7.597
100 | CCCc1nc(N2CCC(C)CC2)c2c(n1)c(C)nn2CC | 17.45
101 | CCCn1cc(C(=O)N2CCCC(Cc3nccs3)C2)cn1 (stereo unspecified) | -22.26
102 | Cc1ccc(C2(CN3CCN(Cc4cn(C)nc4C)CC3)CC2)cc1.Cl | 56.88
103 | CC(C)[C@H](N)C(=O)N1CCSc2ccccc2C1.Cl | 15.34
104 | Cc1ccc([C@]2(O)CC[C@H]3CN(Cc4cccc(F)c4F)C[C@H]32)nc1.O=C(O)CC(O)(CC(=O)O)C(=O)O | -20.35
105 | OCc1ccc(CN(CCCn2ccnc2)Cc2cccnc2)o1 | 33.2
106 | CCCn1c(C)c(CC(=O)N[C@H](C)C(=O)OC)c2c1CC(C)(C)CC2=O | 46.36
